# Measurements: article PMC9574860, “Chemical Toolkit for PARK7: Potent, Selective, and High-Throughput” (Journal of Medicinal Chemistry, 2022)
# About 400 (5.1%) of roughly 7,900 compounds showed an effect of 50% or more. This excerpt belongs to a sample that is enriched for strong results.
# Target: Parkinson's disease protein 7 (PARK7/DJ1) (human, UniProt Q99497)
# Experiment: primary screen, percent inhibition; read as competition with a fluorescent probe by fluorescence polarization; higher = more effect of the substance
# Details: 100 µM
# Summary of the method: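 Covalent fragments at 100 μM final were incubated 2 h with 0.2 μM PARK7, then 20 nM probe JYQ-107 added for a further 2 h. Fluorescence polarization read at 480/520 nm; relative FP loss versus reference controls gave remaining enzyme activity.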
# Chain of Parkinson's disease protein 7 (PARK7/DJ1) (Q99497 whole entry, looked up): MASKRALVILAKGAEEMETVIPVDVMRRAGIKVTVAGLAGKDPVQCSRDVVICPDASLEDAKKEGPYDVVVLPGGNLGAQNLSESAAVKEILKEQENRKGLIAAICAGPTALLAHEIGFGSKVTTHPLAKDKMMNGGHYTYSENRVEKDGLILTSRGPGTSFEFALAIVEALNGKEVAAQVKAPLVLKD
row,SMILES,Inhibition % [%]
1,CC(C)(C)c1ccc(NC(=O)CCl)cc1,100
2,CC=C(C#N)c1ccc2c(c1)OCO2,12.1
3,O=C1CC(C(F)(F)F)N(C(=O)CCl)c2ccccc2N1 (stereo not drawn),53
4,C=CC(=O)NC1CC(OC)C12CCC2 (stereo not drawn),3.73
5,NC(=O)c1cccnc1S,4.97
6,Oc1ccnc(S)n1,2.99
7,C=CC(=O)Nc1ccc2c(cnn2C(F)F)c1,6.45
8,N#CC(=Cc1ccccc1)C(=O)O,0.493
9,C=CC(=O)Nc1nc2cnccn2n1,23
10,CC1(C)OB(c2cccc(N)c2)OC1(C)C,12.8
11,Cn1c(=O)c2c(ncn2CCS(=O)(=O)F)n(C)c1=O,7.95
12,O=C(CCl)c1ccns1,95.1
13,CCOC(=O)C1CCN(C(=O)CCl)CC1,19.7
14,Cn1ccc(NS(=O)(=O)C=Cc2ccc(Cl)cc2)n1,11.2
15,CN(C(=O)CCCl)c1ccccc1,9.16
16,NC(=O)c1ccc(NC(=O)CCl)cc1,35.3
17,Cc1cc(C)cc(NC(=O)CN2CCSC2=O)c1,5
18,Cc1ccc(C=CS(=O)(=O)NCCC(=O)O)cc1,5.97
19,C=CS(=O)(=O)Nc1ccccc1,6.78
20,Cn1cc(C(=O)O)c(CCCCl)n1,6.81
21,COCC1CN(C(=O)c2c[nH]c(C#N)c2)CC(C)(C)O1 (stereo not drawn),10.6
22,CS(=O)(=O)c1ccc(OCCCl)cc1,4.09
23,CN(Cc1ccc(N(C)C)cc1)C(=O)CCl.Cl,71.3
24,CN(C)c1ccc(Cl)cc1NC(=O)CCl,1.39
25,O=C(CCl)Nc1ccccc1Oc1ccccc1,6.38
26,C=CC(=O)NC1CC(=O)N(CC)C1 (stereo not drawn),8.72

row,SMILES,Inhibition % [%]
1,CC(=O)Nc1ccc(Sc2nccnc2C#N)cc1,18.2
2,O=C(CCl)N1CCc2[nH]c3ccccc3c2C1,-3.49
3,CC1CC1C(=O)N1CCC(CS(=O)(=O)F)CC1 (stereo not drawn),25.9
4,CCCc1nnc(NS(=O)(=O)c2ccc(S(=O)(=O)F)cc2)o1,49.9
5,O=C(O)C1COCCN1C(=O)C=Cc1ccc(Cl)s1 (stereo not drawn),13.1
6,O=C(CCl)Nc1cccc(C(=O)O)c1,13.2
7,CN(c1ccccc1)S(=O)(=O)c1ccccc1S(=O)(=O)F,96.6
8,CC(C)c1nc(C#N)cs1,5.66
9,C=CC(=O)NC1COc2cc(F)cc(F)c21 (stereo not drawn),3.21
10,O=C(O)[C@H]1CCCN1C(=O)C=Cc1ccccc1F,8.2
11,C=CC(=O)NC1CCN(C2CCOC2)CC1 (stereo not drawn),22
12,COc1ccc(-c2ccncc2)cc1B(O)O,6.7
13,Fc1ccccc1OCC1CO1 (stereo not drawn),54.7
14,Cc1cc(B2OC(C)(C)C(C)(C)O2)ccc1N,8.63
15,O=C(CCl)NC(=O)c1ccc(OC(F)F)cc1,28.9
16,CCC1(c2ccccc2)NC(=O)N(NC(=O)CCl)C1=O (stereo not drawn),6.48
17,C=CC(=O)NC1COC(C2CC2)C1 (stereo not drawn),4.28
18,Cc1c(C#N)c(S)nc2c1CCC2,15.1
19,Cc1ccc(CN(C)C(=O)CCl)o1,40.8
20,C=CC(=O)N1CCCN(C(=O)c2ccco2)CC1,1.97
21,C=CC(=O)N1CC(n2nc(C)nc2C)C1,9.38
22,C=CS(=O)(=O)c1ccc(C#N)cn1,1.18
23,CCS(=O)(=O)N1CCc2cc(C(=O)CCl)ccc21,11.9
24,Cn1nncc1B1OC(C)(C)C(C)(C)O1,6.79
25,C=CC(=O)N1CCCC(C(=O)Nc2nc(C)cs2)C1 (stereo not drawn),5.32
26,COc1ccc(CN(C)C(=O)CCl)cc1,61.5

row,SMILES,Inhibition % [%]
1,CCC(=O)N1CCCC1C1CCCN1C1CCOC1=O (stereo not drawn),8.79
2,O=C1CCc2cc(OCCCl)ccc2N1,6.21
3,CC(C)Cn1c(N)c(C(=O)CCl)c(=O)n(C)c1=O,6.06
4,Cc1nn(C)c(Cl)c1C=CC(=O)N1CCC(CN)CC1.Cl,15.7
5,O=C(c1ccccc1)N1CC(S(=O)(=O)F)C1,35.6
6,O=C(CCl)Nc1cc(Cl)cc(Cl)c1,9.47
7,O=C(NCCCS(=O)(=O)F)c1cccs1,98.9
8,C=CC(=O)N(C)C1CCN(c2ncnc3ccccc23)CC1,16.8
9,CC(Cl)Cc1cc2ccc(O)cc2oc1=O (stereo not drawn),12.3
10,Cl.Cl.O=C(O)C1CCN(C(=O)C=Cc2nc3ccccc3s2)C1 (stereo not drawn),9.53
11,O=C1CN(C(=O)CCl)CCN1,62.6
12,N#Cc1ncccc1O,23.2
13,C=CC(=O)N1CCC(S(=O)(=O)C(C)C)CC1,5.57
14,CN1CCOC(CNS(=O)(=O)C=Cc2ccccc2)C1 (stereo not drawn),6.48
15,O=C(CCl)Nc1ccccc1N1CCCC1=O,-0.367
16,N#Cc1c(N)nc2n1CCS2,4.18
17,C=CC(=O)N1CCC(c2cc3ccccc3[nH]2)C1 (stereo not drawn),13.2
18,CC(c1ccc(Cl)cc1)N(C)C(=O)CCl (stereo not drawn),98
19,N#Cc1nncn1CC(=O)Nc1ccc(C(F)(F)F)cc1,26.2
20,CN(Cc1ccc(F)cc1)C(=O)CCl,39.9
21,O=C(CCl)N1CCCC2CCCCC21 (stereo not drawn),14.1
22,CC1CC(N2CCn3c(nnc3C3CC3)C2)C(=O)O1 (stereo not drawn),18
23,O=C(CCl)c1ccc(C(F)(F)F)cc1,12
24,Cc1ccc(C)c(Cn2cnc(C#N)n2)c1,2.61
25,CN(C)S(=O)(=O)c1cccc(NC(=O)CCl)c1,15.5
26,O=C(CCCl)Nc1ccc(F)cc1,5.87

row,SMILES,Inhibition % [%]
1,CN(CC(=O)Nc1c(Cl)cccc1Cl)C(=O)CCl,7.36
2,Nc1cccnc1S,101
3,C=CC(=O)NCC1CCC2(CCC2)CO1 (stereo not drawn),5.32
4,CCc1ccc(NC(=O)CCl)cc1,99.1
5,CCc1cc2c(=O)n(CCS(=O)(=O)F)cnc2s1,9.17
6,O=C(O)CC1(CS)CC1,80.8
7,C=CC(=O)N1CCOCC1CC (stereo not drawn),7.47
8,COc1ccc(NS(=O)(=O)c2ccc(S(=O)(=O)F)cc2)cn1,100
9,CC(C)NC(=O)C(C#N)=Cc1cc(F)ccc1F,1.67
10,CCN(Cc1ccc(C#N)cc1F)C(=O)CCl,16.8
11,Cc1ccc(F)c(N(C#N)Cc2nnc(C)o2)c1,69
12,O=S(=O)(F)c1coc2ccccc12,10.5
13,Cc1cc(C)nc(C#N)c1,9.14
14,c1csc(COCC2CO2)c1 (stereo not drawn),0.211
15,CN(C(=O)CCl)c1ccccc1,79.7
16,O=C(CCCl)Nc1ccc2c(c1)OCO2,13.1
17,CC(C)c1nc2c(n1C)CCN(c1cccnc1C#N)C2,87
18,Cc1ccc(-c2nnc(SC3CC(C)OC3=O)o2)cc1 (stereo not drawn),7.51
19,CC(=O)N1c2ccc(C(=O)CCl)cc2CC1C (stereo not drawn),5.96
20,C=CC(=O)N(C)CC1COc2ccccc2O1 (stereo not drawn),3.26
21,C=CC(=O)NC1CCN(c2ncccc2F)C1 (stereo not drawn),14.9
22,N#CN(CC(=O)N1CCNC1=O)c1ccccc1,3.42
23,O=C(C=Cc1nccs1)N1CCc2ccccc21,14.3
24,C=CC(=O)NC1CC(OCC)C12CCCCC2 (stereo not drawn),4.59
25,O=C(CCl)c1ccc(F)c(Cl)c1,99.2
26,Cc1cc(NC(=O)CCl)n(-c2ccccc2)n1,29.6

row,SMILES,Inhibition % [%]
1,Cl.ClCCn1cc(-c2ccccc2)cn1,6.06
2,C=CC(=O)NC1C(C)C(OC)C12CCC2 (stereo not drawn),50
3,O=C(CCl)c1c[nH]c2ccccc12,37.9
4,O=c1[nH]c(-c2ccc(S(=O)(=O)F)cc2)nc2sc3c(c12)CCC3,15.9
5,O=S(=O)(F)c1cccc(S(=O)(=O)Nc2cccnc2O)c1,99.4
6,O=S(=O)(F)c1ccc(S(=O)(=O)Nc2ccncc2F)cc1,17.6
7,Cc1cc(I)ccc1NC(=O)CCl,7.36
8,CC1CC(N2CCN(C)c3ccccc3C2)C(=O)O1 (stereo not drawn),0.987
9,C#Cc1ccc(C=C(C#N)C(=O)Nc2ccncc2)cc1,73.3
10,Cc1ccc(Cl)c(OCC2CO2)c1 (stereo not drawn),7.81
11,CCc1c(OC(=O)NC)noc1C,84.6
12,CN1CCN(C(=O)CCl)CC1.Cl,1.98
13,CCN(CCC#N)S(=O)(=O)C=Cc1ccccc1Cl,6.99
14,Cn1ccc(NS(=O)(=O)C=Cc2ccccc2)n1,11.1
15,C=CC(=O)N1CCOC[C@@H]1CC(C)C,6.89
16,O=C1CCc2cc(C(=O)CCl)ccc2N1,52.8
17,C=CC(=O)N1CCc2c(cccc2C(F)(F)F)C1,-3.37
18,C=CC(=O)N1CC(C)OC2(CCOC(C)C2)C1 (stereo not drawn),9.19
19,CCN1CCN(c2oc(-c3ccco3)nc2C#N)CC1,9.73
20,CC(C)Cn1c(S)nc2ncccc2c1=O,6.75
21,COc1cc(S(=O)(=O)F)c(Cl)cc1C(=O)O,97.8
22,N#Cc1nccn1Cc1cccc(F)c1F,4.63
